Test results taken from PubChem BioAssay AID493169 (National Center for Advancing Translational Sciences (NCATS), 2011).
Records with an inconclusive call do not appear. The source made the active and inactive calls. Calls follow the shape of the dose curve; as a rule, active = well fitted inhibition curve with a large enough effect; inconclusive = small, poorly fitted or top-dose-only effect; inactive = flat fitted curve, though single readings scatter.

Experiment: CHOP2 Reporter Counterscreen Assay for Inhibitors of Ubiquitin-specific Protease USP2a;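 also: activated enterokinase alone at 50 pM in a cell-free format rather than USP2a or CHOP2; nearly all actives have a fitted effect of over 55% in size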
Details: purified enterokinase, fluorogenic substrate, 485/531 nm; series mostly up to 38.3 µM; activity change, negative = inhibition: at the top concentration
How it was run: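 Cell-free counterscreen with pre-activated enterokinase alone (50 pM final) in 20mM Tris-HCl pH 8.0, 2mM CaCl2, 2mM beta-mercaptoethanol, 0.05% CHAPS; compound preincubation 30 min RT, reporter substrate 25nM final, fluorescence read after 10 min (Ex 485/Em 531).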
% is scaled to controls: 0 for no effect and ±100 for the full control effect; potency is read from the fitted curve at half-maximal effect.

SMILES | activity change, negative = inhibition | Potency
CCOC(=O)C1CCN(C(=O)COC(=O)c2c(C)c(CC)nc3ccccc23)CC1 | -0.452% (inactive) | –
Nc1ccccc1S(=O)(=O)NC1=NCCCCC1 | 3.72% (inactive) | –
CC1=NN(c2ccc(C)cc2)C(=O)/C1=C/c1ccc(-c2cc([N+](=O)[O-])ccc2O)o1 | – | 11.2 µM (active)
Cc1cccc(N2CCN(C(=O)CCc3nc4ccccc4[nH]3)CC2C)c1 (stereo not given) | 4.52% (inactive) | –
CC(=O)C1=C(O)C(=O)N(c2nnn(C)n2)C1c1cccs1 (stereo not given) | -0.348% (inactive) | –
N=c1sccn1CC(=O)Nc1ccc(S(=O)(=O)N2CCOCC2)cc1 | 10.2% (inactive) | –
CCOC(=O)Cn1c(=O)oc2cc(S(=O)(=O)Nc3cc(Cl)ccc3OC)ccc21 | 7.82% (inactive) | –
N#CCc1ccc(NC(=O)/C=C/c2ccc([N+](=O)[O-])o2)cc1 | – | 10 µM (active)
COc1cc(OC)cc(-c2c(C#Cc3ccsc3)c3cc(-c4ccc(OC)c(F)c4)ccc3n2C)c1 | 3.47% (inactive) | –
NS(=O)(=O)c1ccc(N=Nc2c(O)c(C(=O)O)cc3ccccc23)cc1 | – | 11.2 µM (active)
COC(=O)C1Sc2[nH]c(=O)sc2C(c2ccc(Cl)cc2)C1C(=O)OC (stereo not given) | -1.17% (inactive) | –
CCOc1ccccc1C(=O)Nc1nnc(C(C)C)s1 | -0.725% (inactive) | –
O=C(NC1CCCCC1)C(c1ccco1)N(C(=O)c1csnn1)c1cccc(F)c1 (stereo not given) | -1.19% (inactive) | –
CCOc1ccc(NC(=O)c2ccc(NC(=O)COC(=O)c3ccc(NC(=O)CC#N)cc3)cc2)cc1 | – | 2.82 µM (active)
O=C(Nc1ccc(C2=NCCN2)cc1)c1ccc(C(=O)Nc2ccc(C3=NCCN3)cc2)c([N+](=O)[O-])c1 | – | 7.94 µM (active)
O=C(O)c1cccc(-n2cccc2/C=C2/NC(=O)N(c3ccc(Cl)cc3)C2=O)c1 | – | 2 µM (active)
CCn1c(CN2CCOCC2)nnc1SCC(=O)Nc1ccc(C(C)=O)cc1 | -3.75% (inactive) | –
CC(=O)COc1ccc2c(-c3ccccc3)cc(=O)oc2c1 | -0.186% (inactive) | –
COc1cc(C(=O)OCC(=O)Nc2c(F)c(F)c(F)c(F)c2F)cc(OC)c1OC | -0.4% (inactive) | –
COc1ccc(OCC(=O)NCCNC(=O)c2cccnc2)cc1 | 3.16% (inactive) | –

SMILES | activity change, negative = inhibition | Potency
CCCCc1ccc(/C=C2/C(=O)ON=C2c2ccccc2)s1 | -1.37% (inactive) | –
O=C1OC[C@@H]2CCCN2C(=O)[C@@H](CC(=O)N(CCO)Cc2ccccc2)C/C=C\C[C@@H]1Cc1ccc(F)cc1 | 0.34% (inactive) | –
COc1ccc(-n2c(=S)[nH]c3cc(C(=O)NCc4ccc(F)cc4)ccc3c2=O)c(OC)c1 | -1.81% (inactive) | –
COc1ccc(/C=C2/SC(=S)N(c3ccc(S(=O)(=O)Nc4nccs4)cc3)C2=O)cc1 | – | 11.2 µM (active)
CCOC(=O)N1CCN(C(=O)CN(c2cccc(C)c2)S(=O)(=O)c2ccccc2)CC1 | 1.95% (inactive) | –
CCOC(=O)c1sc(NC(=O)Nc2ccccc2)cc1C | 4.87% (inactive) | –
COc1cc2c(ccc3cc(OC)c(OC)c(O)c32)cc1O | – | 5.62 µM (active)
CCOC(=O)C1=CN(Cc2cccc(F)c2)S(=O)(=O)NC1c1ccc(Br)cc1F (stereo not given) | -6.87% (inactive) | –
COc1ccc(C(=O)CSc2nnc(-c3ccco3)c(-c3ccco3)n2)cc1 | – | 6.31 µM (active)
O=C(c1ccccc1N(Cc1ccccc1)S(=O)(=O)c1ccccc1)N1CCOCC1 | -0.49% (inactive) | –
C[C@@H]1CN([C@@H](C)CO)C(=O)c2cc(NC(=O)CCC(F)(F)F)ccc2O[C@H]1CN(C)S(=O)(=O)c1ccc(Cl)cc1 | 1.64% (inactive) | –
COc1ccc(OC)c(NC(=O)CSc2nc(O)cc(=O)n2CC(C)C)c1 | 0.692% (inactive) | –
Cc1ccc(C(=O)O/N=C/c2c(C(F)(F)F)nn(C)c2Sc2ccc(Cl)cc2)cc1 | -0.861% (inactive) | –
O=C(CSc1nnc(SCc2ccccc2)s1)N/N=C/C=C/c1ccco1 | – | 2.51 µM (active)
O=C(N/N=C/C=C/c1ccccc1)c1ccncc1 | 6.48% (inactive) | –
Cc1cc(C)n2nc(S(=O)(=O)NCCc3ccccc3)nc2n1 | -2.84% (inactive) | –
Cc1ccc(C(=O)N(c2c(C)n(C)n(-c3ccccc3)c2=O)C(C)C)cc1 | -2.46% (inactive) | –
CC(C)n1c(/C=C/[C@H](O)C[C@H](O)CC(=O)O)c(-c2ccc(F)cc2)c2ccccc21 | 5.52% (inactive) | –
Cc1cc(C)c(NC(=O)C[N+](C)(C)CC(O)COc2cccc3ccccc23)c(C)c1 (stereo not given) | -4.33% (inactive) | –
Cc1c2c(=O)n(-c3nc4ccccc4s3)nc-2cc(O)n1Cc1ccccc1 | – | 11.2 µM (active)
